The source of these data is PubChem BioAssay AID504550 (Sanford-Burnham Center for Chemical Genomics, 2011).

Some of the results follow. A number with no mark means an inactive call. Calls of active or inactive are those of the source.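 Rule for the calls: active = mean activation at 20 µM of at least 40%; inactive = the rest.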

In the experiment the target is Neurotensin receptor type 1 (Homo sapiens) (UniProt P30989). In words: beta-arrestin-GFP spots via human NTR1 – imaging, U2OS cells, single concentration, confirmation (AID 504550).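 Note: 0% = DMSO without peptide and 100% = 100 nM NTR1 peptide.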 The following applies: NTR1-U2OS beta-arrestin-GFP translocation imaging; at 20 µM; active compounds read high.
Neurotensin receptor type 1 (Homo sapiens), sequence (P30989 whole entry, looked up): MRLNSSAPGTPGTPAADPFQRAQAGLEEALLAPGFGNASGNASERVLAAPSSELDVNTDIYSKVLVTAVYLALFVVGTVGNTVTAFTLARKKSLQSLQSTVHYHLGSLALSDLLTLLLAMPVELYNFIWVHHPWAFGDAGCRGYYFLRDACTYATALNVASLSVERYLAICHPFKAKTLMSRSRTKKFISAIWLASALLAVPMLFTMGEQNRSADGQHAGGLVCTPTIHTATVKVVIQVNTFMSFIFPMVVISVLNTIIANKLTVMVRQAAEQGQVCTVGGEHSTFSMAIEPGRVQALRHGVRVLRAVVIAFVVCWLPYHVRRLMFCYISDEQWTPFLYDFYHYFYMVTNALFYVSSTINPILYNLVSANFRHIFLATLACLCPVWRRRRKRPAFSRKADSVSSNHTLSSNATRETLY
Turning to `OC(CN=c1sc2ccccc2n1CC(O)COc1ccccc1)COc1ccccc1` (stereo not given), the activation is 18.2%. With `CC(C)c1ccccc1OCC(O)CN(CC(O)COc1cccc2ccccc12)C(C)C` (stereo not given), the activation was 15.3%. For the compound `Cc1ccc(NC(=O)COc2coc(CN3CCc4ccccc4C3)cc2=O)cc1Cl`, the activation is -2.38%. The value for `Nc1nc(Nc2ccccc2F)nc(NC2CCCCC2)c1[N+](=O)[O-]` was 13.2%; that for `COc1ccc(C(C[N+](=O)[O-])n2nc(C)cc2C)cc1` (stereo not given) was 52.4% (active).
